Eight compounds from PubChem BioAssay (Tox21) can be followed below.

“And” between values parts separate entries of the source, which are not always exact repeats. Equal entries are not always repeated. Results filed as inconclusive are left out. Some compounds were tested as several samples or in several runs, with calls that do not always agree. The source made the active and inactive calls. Unless noted, the call rests on the fitted dose curve.

In test [1] the target is Peroxisome proliferator-activated receptor delta (Homo sapiens) (UniProt Q03181). The test can be described thus: qHTS assay to identify small molecule agonists of the peroxisome proliferator-activated receptor delta (PPARd) signaling pathway (AID 743212). Summed up:
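GeneBLAzer UAS-bla HEK293H cells carrying a PPARδ construct were exposed to compounds at 37 °C. Beta-lactamase activity was read by FRET fluorescence after 2 h at room temperature with LiveBLAzer B/G substrate.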

Test [2] can be described thus: qHTS assay to identify small molecule antagonists of the peroxisome proliferator-activated receptor delta (PPARd) signaling pathway - cell viability counter screen (AID 743213; active means well fitted curve in the direction sought with a large enough effect in the repeat runs; an effect the other way counts as inactive or inconclusive; further: nearly all actives have a fitted effect of over 50% in size). The method, boiled down:
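Agonist-stimulated (L165041, 300 nM final) HEK293H PPARd UAS-bla cells are exposed to compounds for 17 h at 37 C, and ATP-based luminescence (CellTiter-Glo) from the same wells reports cytotoxicity.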

In test [3] the target is Bile acid receptor (Homo sapiens) (UniProt Q96RI1). The test can be described thus: qHTS assay to identify small molecule antagonists of the farnesoid-X-receptor (FXR) signaling pathway (AID 743217; active means well fitted inhibition curve with a large enough effect in the signal ratio in the repeat runs, not every such curve was filed as active; the % refers to the signal ratio). The method, boiled down:
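FXR-UAS-bla HEK 293T cells pre-incubated 5 h at 37 °C, then exposed to compounds with chenodeoxycholic acid (50 uM final) for 16 h at 37 °C. Beta-lactamase reporter read by LiveBLAzer B/G FRET substrate fluorescence after 2 h at room temperature.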

Test [4] can be described thus: qHTS assay to identify small molecule agonists of the farnesoid-X-receptor (FXR) signaling pathway - cell viability counter screen (AID 743218; active means well fitted curve in the direction sought with a large enough effect in the repeat runs; an effect the other way counts as inactive or inconclusive; further: nearly all actives have a fitted effect of over 45% in size). Summed up: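 FXR-UAS-bla HEK 293T cells, plated 5 h at 37 C, were exposed to compounds for 16 h at 37 C. CellTiter-Glo was then added to the same wells as the bla readout; luminescence read after 30 min at room temperature.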

Test [5] concerns the target Bile acid receptor (Homo sapiens) (UniProt Q96RI1). The test is described as follows: qHTS assay to identify small molecule agonists of the farnesoid-X-receptor (FXR) signaling pathway (AID 743220; active means well fitted activation curve with a large enough effect in the signal ratio in the repeat runs, not every such curve was filed as active; the % refers to the signal ratio). Summed up:
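Beta-lactamase reporter under UAS control in GeneBLAzer FXR HEK 293T cells (5000/well) measured with LiveBLAzer FRET substrate after 2 h at room temperature. Compound exposure lasted 16 h at 37C.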

Test [6] has as its target Vitamin D3 receptor (Homo sapiens) (UniProt P11473). The test is described as follows: qHTS assay to identify small molecule agonists of the vitamin D receptor (VDR) signaling pathway (AID 743222). Summed up:
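VDR-bla cells were plated 4 h at 37C/5% CO2, then exposed to compounds in DMSO for 16 h. After LiveBLAzer B/G FRET substrate addition and 2 h at room temperature, beta-lactamase reporter fluorescence was read.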

The target is the same in test [7]. The test can be described thus: qHTS assay to identify small molecule antagonists of the vitamin D receptor (VDR) signaling pathway (AID 743223; active means well fitted inhibition curve with a large enough effect in the signal ratio in the repeat runs, not every such curve was filed as active; the % refers to the signal ratio). The method, boiled down: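 Quantitative HTS in VDR-bla reporter cells stimulated with 1alpha,25-dihydroxyvitamin D3, 3 nM final. Compound exposure 16 h, 37C, 5% CO2. Read-out: beta-lactamase FRET substrate fluorescence, 2 h RT.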

Test [8] can be described thus: qHTS assay to identify small molecule agonists of the NFkB signaling pathway (AID 1159509; active means well fitted curve in the direction sought with a large enough effect in the signal ratio in the repeat runs, not every such curve was filed as active; the % refers to the signal ratio; further: series mostly up to about 61 µM). The method, boiled down:
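NFkB-bla ME-180 cells carry a beta-lactamase reporter under an NF-kB response element. They were plated overnight, then exposed to compounds for 5 h at 37 C. Read-out is LiveBLAzer FRET after 1.5 hr at room temperature (405 nm excitation; 460/530 nm emission).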

Test [9] can be described thus: qHTS assay to identify small molecule agonists of the NFkB signaling pathway - cell viability counter screen (AID 1159515). Further: series mostly up to about 61 µM; nearly all actives have a fitted effect of over 55% in size. The method, boiled down:
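NFkB-bla ME-180 cells, 2,000/well, were plated overnight at 37 C, 5% CO2, then exposed to compounds in DMSO for 5 hr. After the bla FRET read, CellTiter-Glo was added to the same wells; luminescence was read after 30 min at room temperature.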

Test [10] can be described thus: qHTS assay to identify small molecule agonists of the endoplasmic reticulum stress response signaling pathway (AID 1159516; active means well fitted activation curve with a large enough effect in the signal ratio in the repeat runs, not every such curve was filed as active; the % refers to the signal ratio). The method, boiled down:
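CellSensor ESRE-bla HeLa cells, carrying a beta-lactamase reporter driven by the ER stress response element, were plated overnight and exposed to compounds for 5 hr at 37 C. Reporter activity was read as FRET substrate fluorescence after 2 hr at room temperature.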

The nature of test [11]: qHTS assay to identify small molecule agonists of the endoplasmic reticulum stress response signaling pathway - cell viability counter screen (AID 1159517). Further: series mostly up to about 61 µM; nearly all actives have a fitted effect of over 50% in size. Summed up:
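ESRE-bla HeLa cells, 1,500 per well, seeded overnight then treated with compounds for 5 hr at 37 C. After the beta-lactamase read, viability in the same wells is measured by CellTiter-Glo luminescence after 30 min at room temperature.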

The nature of test [12]: qHTS assay to identify small molecule antagonists of the retinoid-related orphan receptor gamma (ROR-gamma) signaling pathway - cell viability counter screen (AID 1159520; active means well fitted curve in the direction sought with a large enough effect in the repeat runs; an effect the other way counts as inactive or inconclusive; further: nearly all actives have a fitted effect of over 50% in size). The method, boiled down: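 Tet-on ROR gamma CHO cells were given compounds for 2 hr, then doxycycline hyclate at 1 uM final, and incubated 16 hr at 37 C. Viability was measured as ATP content by CellTiter-Glo luminescence.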

The target in test [13] is Nuclear receptor ROR-gamma (Homo sapiens) (UniProt P51449). The test is described as follows: qHTS assay to identify small molecule antagonists of the retinoid-related orphan receptor gamma (ROR-gamma) signaling pathway (AID 1159521; active means well fitted curve in the direction sought with a large enough effect in the repeat runs; an effect the other way counts as inactive or inconclusive;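 further: CHO cells with doxycycline inducible ROR-gamma driving an RORE luciferase reporter; top concentration of the series differs between compounds; nearly all actives have a fitted effect of over 50% in size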). Summed up:
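Inducible-expression reporter assay: doxycycline (1 uM final) switched on RORγ in CHO cells bearing a ROR response element-luciferase construct, with test compounds present from 2 h beforehand. Decreased luminescence after 16 h defined antagonist activity.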

Test [14] in a line: qHTS assay to identify small molecule agonists of the AP-1 signaling pathway - cell viability counter screen (AID 1159525). Further: nearly all actives have a fitted effect of over 55% in size. Summed up:
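AP-1-bla ME-180 cells in Opti-MEM with 0.5% dialyzed FBS, compound exposure 5 h at 37 C in 15-point titration. Viability read in the same wells as ATP content by CellTiter-Glo luminescence, normalised to tetra-n-octylammonium bromide and DMSO controls.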

Test [15] in a line: qHTS assay to identify small molecule agonists of the AP-1 signaling pathway (AID 1159526).
Test [16] deals with Retinoic acid receptor RXR-alpha (Homo sapiens) (UniProt P19793). The test can be described thus: qHTS assay to identify small molecule agonists of the RXR signaling pathway (AID 1159527). Further: nearly all actives have a fitted effect of over 35% in size. Further: potency means the concentration at half of the fitted maximal effect. Summed up:
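Compounds in DMSO were added to RXR-alpha-UAS-bla HEK 293T cells kept in 2% charcoal-stripped serum, and incubated 16 hr at 37 C with 5% CO2. Reporter signal came from a 2 hr B/G FRET substrate step.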

Test [17] in a line: qHTS assay to identify small molecule antagonists of the farnesoid-X-receptor (FXR) signaling pathway - cell viability counter screen (AID 743221; active means well fitted cell-killing curve with a large enough effect in the repeat runs, not every such curve was filed as active; further: nearly all actives have a fitted effect of over 50% in size). Summed up:
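Cytotoxicity is taken from ATP luminescence (CellTiter-Glo, 30 min, room temperature) in FXR-bla HEK 293T cells previously incubated 16 h at 37 C with compound and chenodeoxycholic acid at 50 uM final.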

The nature of test [18]: qHTS assay to identify small molecule agonists of the vitamin D receptor (VDR) signaling pathway - cell viability counter screen (AID 743224; active means well fitted curve in the direction sought with a large enough effect in the repeat runs; an effect the other way counts as inactive or inconclusive; further: nearly all actives have a fitted effect of over 50% in size; further: potency means the concentration at half of the fitted maximal effect). The method, boiled down:
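VDR-bla cells were preincubated 4 h at 37C/5% CO2, then exposed to compounds for 16 h. After the 2 h room-temperature bla FRET read, CellTiter-Glo was added to the same wells and luminescence read after 30 min.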

Test [19] deals with Peroxisome proliferator-activated receptor delta (Homo sapiens) (UniProt Q03181). The test can be described thus: qHTS assay to identify small molecule antagonists of the peroxisome proliferator-activated receptor delta (PPARd) signaling pathway (AID 743215; active means well fitted inhibition curve with a large enough effect in the signal ratio in the repeat runs, not every such curve was filed as active; the % refers to the signal ratio; further: series mostly up to about 62 µM). Summed up:
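PPARd UAS-bla HEK293H cells were pre-incubated 5 h at 37 C, then given test compounds in DMSO plus agonist L165041 (300 nM final). After 17 h at 37 C, beta-lactamase FRET substrate was added; fluorescence read after 2 h at room temperature.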

The nature of test [20]: qHTS assay to identify small molecule antagonists of the vitamin D receptor (VDR) signaling pathway - cell viability counter screen (AID 743225; active means well fitted curve in the direction sought with a large enough effect in the repeat runs; an effect the other way counts as inactive or inconclusive; further: nearly all actives have a fitted effect of over 50% in size). The method, boiled down:
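Same-well multiplex: following 16 h treatment of HEK 293T cells carrying a UAS-driven beta-lactamase reporter with compound and agonist (3 nM final), and a 2 h FRET substrate step, CellTiter-Glo was added and luminescence read after 30 min.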

Sequence of Retinoic acid receptor RXR-alpha (Homo sapiens) (P19793 whole entry, looked up): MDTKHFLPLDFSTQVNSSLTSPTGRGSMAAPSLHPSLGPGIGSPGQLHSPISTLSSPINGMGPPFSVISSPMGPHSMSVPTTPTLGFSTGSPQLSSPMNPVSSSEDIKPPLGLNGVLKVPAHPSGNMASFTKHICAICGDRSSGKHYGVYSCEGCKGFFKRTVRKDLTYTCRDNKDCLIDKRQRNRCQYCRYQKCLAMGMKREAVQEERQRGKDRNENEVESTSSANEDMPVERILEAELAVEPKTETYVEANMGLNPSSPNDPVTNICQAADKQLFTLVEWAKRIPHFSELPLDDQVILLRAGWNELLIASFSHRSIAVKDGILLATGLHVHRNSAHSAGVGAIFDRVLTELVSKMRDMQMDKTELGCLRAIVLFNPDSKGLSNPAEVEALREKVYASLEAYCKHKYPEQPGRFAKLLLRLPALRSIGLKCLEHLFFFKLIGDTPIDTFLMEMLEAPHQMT
Sequence of Bile acid receptor (Homo sapiens) (Q96RI1 whole entry, looked up): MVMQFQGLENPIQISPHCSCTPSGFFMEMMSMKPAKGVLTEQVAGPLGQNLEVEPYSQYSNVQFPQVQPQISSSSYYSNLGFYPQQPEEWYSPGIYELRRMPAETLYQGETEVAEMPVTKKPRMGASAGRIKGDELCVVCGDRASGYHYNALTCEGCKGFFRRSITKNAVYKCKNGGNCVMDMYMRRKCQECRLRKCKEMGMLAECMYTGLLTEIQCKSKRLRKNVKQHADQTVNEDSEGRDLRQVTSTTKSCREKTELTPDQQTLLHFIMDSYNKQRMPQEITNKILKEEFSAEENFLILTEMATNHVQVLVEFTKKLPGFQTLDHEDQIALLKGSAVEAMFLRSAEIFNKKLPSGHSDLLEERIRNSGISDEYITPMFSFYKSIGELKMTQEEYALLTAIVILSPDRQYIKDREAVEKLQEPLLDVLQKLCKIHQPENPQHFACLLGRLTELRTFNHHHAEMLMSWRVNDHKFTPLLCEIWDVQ
Sequence of Peroxisome proliferator-activated receptor delta (Homo sapiens) (Q03181 whole entry, looked up): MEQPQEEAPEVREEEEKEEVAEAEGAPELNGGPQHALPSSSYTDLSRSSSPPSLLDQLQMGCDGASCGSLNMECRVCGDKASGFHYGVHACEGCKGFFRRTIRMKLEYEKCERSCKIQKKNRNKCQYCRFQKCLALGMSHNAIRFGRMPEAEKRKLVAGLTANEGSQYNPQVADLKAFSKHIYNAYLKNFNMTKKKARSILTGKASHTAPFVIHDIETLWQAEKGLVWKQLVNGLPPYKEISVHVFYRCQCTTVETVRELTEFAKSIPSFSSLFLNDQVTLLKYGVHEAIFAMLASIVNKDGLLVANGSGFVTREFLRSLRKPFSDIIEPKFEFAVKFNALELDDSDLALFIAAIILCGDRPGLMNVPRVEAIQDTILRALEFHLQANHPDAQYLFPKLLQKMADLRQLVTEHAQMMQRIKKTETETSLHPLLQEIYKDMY
Sequence of Vitamin D3 receptor (Homo sapiens) (P11473 whole entry, looked up): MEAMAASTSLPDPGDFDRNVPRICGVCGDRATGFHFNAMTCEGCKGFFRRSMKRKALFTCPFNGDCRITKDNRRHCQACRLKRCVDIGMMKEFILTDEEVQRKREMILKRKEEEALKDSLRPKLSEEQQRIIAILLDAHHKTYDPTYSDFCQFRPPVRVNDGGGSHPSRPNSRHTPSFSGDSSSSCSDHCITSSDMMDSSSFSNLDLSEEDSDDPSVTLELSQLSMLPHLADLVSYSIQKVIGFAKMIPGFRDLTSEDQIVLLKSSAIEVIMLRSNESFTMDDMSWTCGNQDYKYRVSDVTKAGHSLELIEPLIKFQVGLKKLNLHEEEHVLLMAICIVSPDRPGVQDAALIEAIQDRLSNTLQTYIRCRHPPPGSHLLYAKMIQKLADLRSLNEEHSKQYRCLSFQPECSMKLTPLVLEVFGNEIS

Take `c1ccc2c(c1)ccc1ccccc12`: the result in [1], in [2], in test [3], in test [5], in test [6] and in test [7] was inactive. Also, the outcome in [8], in test [9], in test [10], in [11] and in test [15] was inactive. In addition, the Potency entry in test [4], in test [12], in test [13], in test [14] and in test [16] was “inactive” in each case.

On to `CCCCCC/C(C=O)=C\c1ccccc1`, for which the compound was classed as inactive in test [1], in test [2], in test [3], in test [5], in test [6] and in test [7]. The compound was called inactive in [8], in test [9], in test [10], in test [11] and in test [15]. In addition, the Potency entry in test [4], in test [17], in [18], in [12], in test [13] and in test [14] was “inactive” in each case.

As for `Cc1cccc(O)c1`, the result in [1], in test [2], in test [8], in [9], in [10] and in test [11] was inactive. For the same compound, the outcome in test [15] was inactive. In addition, the Potency result in test [19], in test [4], in test [17], in test [18], in test [12] and in test [13] was “inactive” in each case. In addition, in [14], the Potency result is “inactive”.

For `O=C(Oc1ccccc1)c1ccccc1`, the outcome in test [1], in [2], in test [3], in test [5], in test [20] and in test [8] was inactive. In addition, the compound was classed as inactive in test [9], in [10], in [11] and in [15]. Also, the Potency entry in test [19], in test [4], in [17], in test [18], in test [12] and in test [13] was “inactive” in each case. In [14], the Potency entry was “inactive”.

As for `O=C(O)CCCCCCCCCCC(=O)O`, the result in test [1], in [2], in test [3], in test [5], in test [6] and in test [7] was inactive. For the same compound, the call in [20], in test [8], in [9], in test [10], in [11] and in test [15] was inactive. Besides, the Potency result in test [4], in [17], in [18], in [12], in test [13] and in [14] was “inactive” throughout.

`CCC(O)OC(O)CC` (configuration not stated): the outcome in [2], in test [6], in test [7], in test [8], in test [9] and in test [10] was inactive. Besides, the result in test [11] and in test [15] was inactive. Moreover, the Potency entry in test [4], in test [17], in test [12], in [14] and in [16] was “inactive” in each case.

As to `COc1ccc(Nc2ccccc2)c(C)c1`, the compound was classed as inactive in [1], in test [20], in [8], in test [9], in [10] and in [11]. In test [15], the call was inactive. Besides, the Potency entry in test [4], in test [17], in [18], in test [12], in [13] and in test [14] was “inactive” in each case.

For `CCCCCOC(C)=O`, the compound was classed as inactive in test [1], in [2], in [3], in [5], in test [6] and in test [7]. The outcome in [20], in test [8], in test [9], in [10], in [11] and in test [15] was inactive. The Potency entry in test [19], in test [4], in [17], in [12] and in [14] was “inactive” throughout. The Potency result is “inactive and 49 µM (active)” in [18]; 279 nM (active) in [16].
